# Screens (PubChem BioAssay)
# In the library only some 2.4% were active in any assay of this set; here they are far more common.
# Autofluor Jurkat: compound fluoresces in Jurkat cells, VLA-4 screen interference. compound autofluorescence, flow cytometry; stronger effect = higher value; 1 = vehicle-only cell background. fluorescence ratio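 (tested at 10 µM compound in the well)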. actives 0.61% (n = 24,000). AID 576;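 active = fluorescence ratio above 2.44, which is 1 plus 3 SD of all ratios; inconclusive = signal too bright to measure linearly, ratio around 10 or more; inactive = fluorescence ratio below 2.44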;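 note: green fluorescence of cells measured with 488 nm excitation and 530 nm emission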
# LNCaP diff act: activators of LNCaP prostate cell differentiation | flow cytometry side scatter, 4 d | side scatter shift, % at 10 µM | actives 0.56% (n = 24,000) | AID 795;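 active = side scatter shift above 30%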;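 note: androgen-responsive LNCaP prostate cancer cells in charcoal-stripped serum medium; percent of cells past a gate set so DMSO wells show 10% shift; higher shift means more granular cells and more differentiation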
# VLA-4 agonist: allosterically activates the human VLA-4 integrin; activation, % at 10 µM (by protocol); P13612; AID 528; 24,000 tested, under 10 active; Jurkat cells, LDV-FITC binding, flow cytometry;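 active = fluorescent ligand binding to cells raised by more than 40% of the manganese-induced maximum; inconclusive = compound's own fluorescence above 85% of the ligand control signal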;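 note: 0% = ligand binding without compound and 100% = manganese-stimulated maximal binding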
# FPR binder: ligands of human FPR, also counter-screen for FPRL1 ligands; P21462; FPR-expressing cells, fluorescent ligand binding, flow cytometry; inhibition, % (concentration not given with the values); actives 0.74% (n = 24,000);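 note: 0% = buffer wells and 100% = receptor blocker peptide wells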
# VLA-4 antagonist: blocks LDV-FITC ligand binding to Mn2+-activated human VLA-4 integrin; Jurkat cells, LDV-FITC binding with Mn2+, flow cytometry; 100% = Mn2+-driven binding gain fully reversed; inhibition, % at 10 µM (by protocol); actives 0.2% (n = 24,000);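 active = inhibition above 50%; inconclusive = compound itself fluorescent, judged against control cell fluorescence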;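 note: 0% = Mn2+ stimulated cells lacking compound and 100% = ligand binding without Mn2+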
# FPRL1 binder: binds the human formylpeptide receptor-like-1 FPRL1 | P25090 | inhibition, % (concentration not given with the values) | actives 0.3% (n = 24,000) | FPRL1-expressing cells, fluorescent ligand binding inhibition, flow cytometry;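 note: 0% = buffer alone and 100% = receptor blocker peptide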
# Target sequence (P25090 whole entry, looked up): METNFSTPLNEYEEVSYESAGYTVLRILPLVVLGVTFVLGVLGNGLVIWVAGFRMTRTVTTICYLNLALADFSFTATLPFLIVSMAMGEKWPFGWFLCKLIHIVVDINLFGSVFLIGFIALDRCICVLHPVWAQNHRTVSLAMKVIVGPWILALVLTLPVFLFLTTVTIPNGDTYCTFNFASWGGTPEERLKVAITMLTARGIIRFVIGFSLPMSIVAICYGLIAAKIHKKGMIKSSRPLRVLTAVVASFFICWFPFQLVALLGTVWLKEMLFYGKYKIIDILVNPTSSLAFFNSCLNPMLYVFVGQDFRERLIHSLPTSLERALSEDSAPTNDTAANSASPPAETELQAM
# * = called active by the depositor; ? = inconclusive; . = not tested or not shown. Cut-off read from the data, not from the text of the source, unless noted: active = inhibition above about 30%; inconclusive = no clear call, values can overlap the other calls; inactive = below that.
SMILES,Autofluor Jurkat,LNCaP diff act,VLA-4 agonist,FPR binder,VLA-4 antagonist,FPRL1 binder
O=C(COc1ccc(S(=O)(=O)N2CCCC2)cc1Cl)NC1CC1,1,36*,-1,3,-12,1
CCn1cc(-c2cc(C(F)(F)F)n3nc(C(=O)O)cc3n2)c(C)n1,1,4,0,-4,2,8
CC(=O)c1c(C)[nH]c(C(=O)N2CCN(C(=O)c3ccco3)CC2)c1C,1,2,?,-5,?,3
COC(=O)Cn1c2c(c3cc(C)ccc31)CCCC2,1,9,-10,8,-29,2
O=C(C1=C(O)C(=O)N(CCc2ccccc2)C1c1cccnc1)c1ccco1 (stereo unspecified),.,.,.,30,.,-3
COC(=O)c1sc(N2C(=O)C(O)=C(C(=O)c3ccc(C)o3)C2c2ccc(F)cc2)nc1C (stereo unspecified),3.8*,15,?,5,?,-8
COc1cccc(C2C(C(=O)c3cccs3)=C(O)C(=O)N2CCCn2ccnc2)c1OC (stereo unspecified),1,13,-2,32*,-10,-1
CSc1ccc(C2C(C#N)=C(N)N(c3ccccc3)C3=C2C(=O)CCC3)cc1 (stereo unspecified),0.98,5,4,3,1,-1
Cc1cccc(-c2nsc(SCC(=O)Nc3nccs3)n2)c1,1.1,34*,-5,-2,13,-11
Cc1c(C(=O)NCc2ccccn2)sc2nc(-c3ccc(F)cc3)cn12,1,4,-2,-4,3,-10
O=C1C(CCS(=O)c2ccccc2)C(=O)N(c2ccccc2)N1c1ccccc1 (stereo unspecified),0.98,2,-42,34*,58*,-7
COc1ccc(-c2cn3c(C)c(C(=O)Nc4cccc(C)n4)sc3n2)cc1,1.6,9,?,1,?,-9
Cn1c(SCCN2CCCCC2)nnc1-c1ccccc1Br,0.98,9,-2,0,0,0
c1ccc(CC2CCN(c3nc4ccccc4n4nnnc34)CC2)cc1,1.8,7,0,-3,-6,-11
O=S(=O)(c1cnc[nH]1)N1CCc2ccccc21,3.1*,6,?,?,?,33*
O=C(Cn1cccc1C(=O)c1ccccc1)NCc1ccccn1,1.1,7,1,-1,42,-2
Cc1cc(C)n2nnnc2c1C#N,0.88,37*,8,2,-24,-8
CC1CCN(S(=O)(=O)c2ccc3c(c2)oc(=O)n3CC(=O)NCc2ccc3c(c2)OCO3)CC1,1.1,20,0,39*,3,-4
Cc1ccc(CCNC(=O)CN2C(=O)COc3ccccc32)cc1,1.1,11,3,-5,62*,0
Cc1ccc(CNC(=O)CN(C)S(=O)(=O)c2cccc3cccnc23)cc1,1.1,10,2,-2,-5,2
COc1ccc(NC(=O)CCc2ccccc2)cc1NC(=O)c1ccco1,1,4,-8,-7,-3,-3
Cc1cc(=O)n2nc(N3CCCC(C(=O)NCCCN4CCc5ccccc5C4)C3)sc2n1 (stereo unspecified),1.1,38*,0,-2,1,-1
CCCOc1ccc(/C(O)=C2/C(=O)C(=O)N(CCCn3ccnc3)C2c2cccs2)cc1 (stereo unspecified),.,.,.,6,.,1
CCn1c2ccccc2c2nnc(SCC(=O)NC(C(=O)OC)C(C)C)nc21 (stereo unspecified),1,14,10,0,-25,0
C=CCOc1ccccc1/C=c1\sc2nc(=O)c(C)nn2c1=O,1.1,6,10,13,-24,21
SMILES,Autofluor Jurkat,LNCaP diff act,VLA-4 agonist,FPR binder,VLA-4 antagonist,FPRL1 binder
O=C(c1ccco1)N1CCN(c2nc3ccccc3n3nnnc23)CC1,9.4*,6,?,-9,?,-6
CCOc1cc2[nH]c(=S)n(CCCCC(=O)NCc3ccco3)c(=O)c2cc1OCC,1,6,5,3,-4,5
Cc1cccc(-n2c(=O)[nH]c3c(C(N)=O)nc(C(C)C)nc32)c1,1.3,7,?,-1,?,-2
CCOC(=O)c1oc2cc(O)ccc2c(=O)c1-c1ccccc1OC,.,.,.,34*,.,24
CSc1nc(N)nc(SCC(=O)c2ccccc2)c1C#N,1.1,9,-1,3,18,5
COc1ccc(C2C(C(=O)c3ccco3)=C(O)C(=O)N2Cc2cccnc2)cc1OC (stereo unspecified),.,.,.,38*,.,28
O=C(c1ccccc1)c1ccc(N2CCNCC2)cc1,1.1,41*,2,-6,-9,1
COc1ccc(S(=O)(=O)Nc2ccccc2SC)cc1C,1.1,16,6,-1,-18,2
Cc1cccc(NC(=O)c2sc3nc(-c4ccc(F)cc4)cn3c2C)n1,5.1*,26,?,-2,?,12
Cc1ccc(C)c(-n2c(CNC(=O)c3ccco3)nnc2SCC(=O)Nc2nnc(C)s2)c1,1.1,1,4,1,-11,-2
Cc1ccc(C)c(-n2c(CNC(=O)c3ccco3)nnc2SCC(=O)N2CCc3ccccc32)c1,1,3,0,55*,2,0
CN(CC(O)COc1ccc(OCC(O)CN(C)C2CCCCC2)cc1)C1CCCCC1 (stereo unspecified),0.98,37*,1,-1,-8,-4
COc1ccc2cc3cc(C(=O)Nc4ccccc4N4CCN(C)CC4)oc3nc2c1,1.1,62*,?,-1,?,-2
N#Cc1c(-c2ccco2)cc(C2CC2)nc1SCC(=O)c1ccccc1,2.5*,15,?,2,?,0
CSc1ccccc1NS(=O)(=O)c1ccccc1,1,7,2,31*,-22,29
COc1ccc2ccccc2c1C1CC(=O)N2CN(C3CCCCC3)CSC2=C1C#N (stereo unspecified),1.2,3,?,64*,?,2
Cc1ccc(C2C(C(=O)c3sc(C)nc3C)=C(O)C(=O)N2CCN2CCOCC2)o1 (stereo unspecified),.,.,.,35*,.,26
CC(=O)NCc1ccc(C(=O)CSc2nnc(-c3ccncc3)n2Cc2ccccc2)o1,1.1,8,4,-5,-8,-2
